From paper PMC8384837, “Expanding the binding specificity for RNA recognition by a PUF domain”
Residue numbers refer to the chain shown, from its start.

Key:
Test in all cases: yeast three-hybrid, YBZ-1, SC-Leu-His + 0.5 mM 3-AT, 4 days
Conditions in all cases: tags: N-Gal4 AD-HA kept; label: inside an RPR1-promoter hybrid RNA with tandem MS2 sites; ssRNA
PUM1 PUF domain R5-RQP = PUM1 PUF domain R5-RQP (Homo sapiens, UniProt Q14671 828-1176, C1007R;R1008Q;Q1011P)
Summary of the method: (§1)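 A centromeric plasmid in strain YBZ-1 co-expressed Pumilio-1 PUF domain libraries, randomized at the three base-contacting residues of each repeat, with matching RNA elements; the strain carries a LexA–MS2 coat fusion and a HIS3 reporter. After four days on SC-Leu (input) or SC-Leu-His + 0.5 mM 3-AT (selection), the repeat regions were PCR-amplified and Illumina-sequenced. The interaction score is the log change in variant frequency from input to selection, using log2 and a pseudocount of 1 where absent.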

PUM1 PUF domain R6-GWK = molecular target: T1, PUM1 PUF domain R6-GWK (Homo sapiens, UniProt Q14671 828-1176, N1043G;Y1044W;Q1047K)
T1 sequence: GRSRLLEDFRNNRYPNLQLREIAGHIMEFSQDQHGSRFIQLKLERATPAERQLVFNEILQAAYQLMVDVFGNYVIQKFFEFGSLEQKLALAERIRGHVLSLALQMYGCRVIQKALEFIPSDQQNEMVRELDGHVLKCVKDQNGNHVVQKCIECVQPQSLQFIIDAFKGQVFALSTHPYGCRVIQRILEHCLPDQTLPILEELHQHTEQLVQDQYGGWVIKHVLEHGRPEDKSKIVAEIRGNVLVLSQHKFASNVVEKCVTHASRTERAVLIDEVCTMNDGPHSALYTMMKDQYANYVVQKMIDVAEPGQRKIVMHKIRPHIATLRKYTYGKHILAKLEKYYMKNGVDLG
Summary of the method: as §1

PUM1 PUF domain R4-MPS = PUM1 PUF domain R4-MPS (Homo sapiens, UniProt Q14671 828-1176, N971M;H972P;Q975S)
Summary of the method: as §1

PUM1 PUF domain R5-GRY = PUM1 PUF domain R5-GRY (Homo sapiens, UniProt Q14671 828-1176, C1007G;Q1011Y)
Summary of the method: as §1

PUM1 PUF domain R4-TPV = PUM1 PUF domain R4-TPV (Homo sapiens, UniProt Q14671 828-1176, N971T;H972P;Q975V)
Summary of the method: as §1

PUM1 PUF domain R3-VWG = PUM1 PUF domain R3-VWG (Homo sapiens, UniProt Q14671 828-1176, C935V;R936W;Q939G)
Summary of the method: as §1

PUM1 PUF domain R6-NRS = molecular target: T2, PUM1 PUF domain R6-NRS (Homo sapiens, UniProt Q14671 828-1176, Y1044R;Q1047S)
T2 sequence: T1 sequence with G216N, W217R, K220S
Summary of the method: as §1

PUM1 PUF domain R5-FRK = PUM1 PUF domain R5-FRK (Homo sapiens, UniProt Q14671 828-1176, C1007F;Q1011K)
Summary of the method: as §1

PUM1 PUF domain R4-RIY = PUM1 PUF domain R4-RIY (Homo sapiens, UniProt Q14671 828-1176, N971R;H972I;Q975Y)
Summary of the method: as §1

PUM1 PUF domain R4-GPY = PUM1 PUF domain R4-GPY (Homo sapiens, UniProt Q14671 828-1176, N971G;H972P;Q975Y)
Summary of the method: as §1

PUM1 PUF domain R5-KSS = PUM1 PUF domain R5-KSS (Homo sapiens, UniProt Q14671 828-1176, C1007K;R1008S;Q1011S)
Summary of the method: as §1

PUM1 PUF domain R5-SKC = PUM1 PUF domain R5-SKC (Homo sapiens, UniProt Q14671 828-1176, C1007S;R1008K;Q1011C)
Summary of the method: as §1

PUM1 PUF domain R3-RAM = PUM1 PUF domain R3-RAM (Homo sapiens, UniProt Q14671 828-1176, C935R;R936A;Q939M)
Summary of the method: as §1

PUM1 PUF domain R6-NWI = molecular target: T3, PUM1 PUF domain R6-NWI (Homo sapiens, UniProt Q14671 828-1176, Y1044W;Q1047I)
T3 sequence: T1 sequence with G216N, K220I
Summary of the method: as §1

PUM1 PUF domain R8-VFK = PUM1 PUF domain R8-VFK (Homo sapiens, UniProt Q14671 828-1176, N1122V;Y1123F;Q1126K)
Summary of the method: as §1

PUM1 PUF domain R3-GND = PUM1 PUF domain R3-GND (Homo sapiens, UniProt Q14671 828-1176, C935G;R936N;Q939D)
Summary of the method: as §1

PUM1 PUF domain R1-KVV = PUM1 PUF domain R1-KVV (Homo sapiens, UniProt Q14671 828-1176, S863K;R864V;Q867V)
PUM1 PUF domain R1-KVV, sequence (Q14671 828-1176 S863K/R864V/Q867V): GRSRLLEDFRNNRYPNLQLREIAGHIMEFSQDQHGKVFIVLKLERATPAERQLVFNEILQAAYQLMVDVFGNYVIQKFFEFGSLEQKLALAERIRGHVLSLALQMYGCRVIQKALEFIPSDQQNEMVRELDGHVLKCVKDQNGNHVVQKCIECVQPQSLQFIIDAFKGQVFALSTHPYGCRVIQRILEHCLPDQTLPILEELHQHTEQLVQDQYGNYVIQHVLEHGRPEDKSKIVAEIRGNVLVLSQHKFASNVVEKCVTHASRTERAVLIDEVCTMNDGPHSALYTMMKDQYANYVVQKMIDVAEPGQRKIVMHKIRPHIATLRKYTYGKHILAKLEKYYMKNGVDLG
Summary of the method: as §1

PUM1 PUF domain R4-NYP = PUM1 PUF domain R4-NYP (Homo sapiens, UniProt Q14671 828-1176, H972Y;Q975P)
Summary of the method: as §1

PUM1 PUF domain R5-LLR = PUM1 PUF domain R5-LLR (Homo sapiens, UniProt Q14671 828-1176, C1007L;R1008L;Q1011R)
Summary of the method: as §1

PUM1 PUF domain R5-RYE = PUM1 PUF domain R5-RYE (Homo sapiens, UniProt Q14671 828-1176, C1007R;R1008Y;Q1011E)
Summary of the method: as §1

Sequence: GGCUAGAACUAGUGGAUCCCCCGGCGCCCGGCGGCUCGAGCCCGGGUAAGUGUAAAUAGUCUGCAUGCCGCCGGGCGCCAUGCCUGCAGGUCGACUCUAGAAAACAUG
- binding signal (PUM1 PUF domain R5-RQP): 2.21 log2 enrichment (interaction score)
- binding signal (PUM1 PUF domain R6-GWK): 7.25 log2 enrichment (interaction score)
- binding signal (PUM1 PUF domain R4-MPS): 4.59 log2 enrichment (interaction score)
- binding signal (PUM1 PUF domain R5-GRY): 3.42 log2 enrichment (interaction score)
- binding signal (PUM1 PUF domain R4-TPV): 2.59 log2 enrichment (interaction score)
- binding signal (PUM1 PUF domain R3-VWG): 4.18 log2 enrichment (interaction score)
- binding signal (PUM1 PUF domain R6-NRS): 3.98 log2 enrichment (interaction score)
- binding signal (PUM1 PUF domain R5-FRK): 2.17 log2 enrichment (interaction score)
- binding signal (PUM1 PUF domain R4-RIY): 7.23 log2 enrichment (interaction score)
- binding signal (PUM1 PUF domain R4-GPY): 2.92 log2 enrichment (interaction score)

Sequence: GGCUAGAACUAGUGGAUCCCCCGGCGCCCGGCGGCUCGAGCCCGGGUAAGUGUCAAUAGUCUGCAUGCCGCCGGGCGCCAUGCCUGCAGGUCGACUCUAGAAAACAUG
- binding signal (PUM1 PUF domain R5-RQP): 4.91 log2 enrichment (interaction score)
- binding signal (PUM1 PUF domain R5-KSS): 3.4 log2 enrichment (interaction score)
- binding signal (PUM1 PUF domain R5-GRY): 0.08 log2 enrichment (interaction score)
- binding signal (PUM1 PUF domain R5-SKC): 1.38 log2 enrichment (interaction score)
- binding signal (PUM1 PUF domain R5-FRK): 3.81 log2 enrichment (interaction score)

Sequence: GGCUAGAACUAGUGGAUCCCCCGGCGCCCGGCGGCUCGAGCCCGGGUAAGUGUAAUUAGUCUGCAUGCCGCCGGGCGCCAUGCCUGCAGGUCGACUCUAGAAAACAUG
- binding signal (PUM1 PUF domain R3-RAM): 2.45 log2 enrichment (interaction score)
- binding signal (PUM1 PUF domain R3-VWG): 2.33 log2 enrichment (interaction score)

Sequence: GGCUAGAACUAGUGGAUCCCCCGGCGCCCGGCGGCUCGAGCCCGGGUAAGUGAAAAUAGUCUGCAUGCCGCCGGGCGCCAUGCCUGCAGGUCGACUCUAGAAAACAUG
- binding signal (PUM1 PUF domain R6-NWI): 3.09 log2 enrichment (interaction score)

Sequence: GGCUAGAACUAGUGGAUCCCCCGGCGCCCGGCGGCUCGAGCCCGGGUAAGCGUAAAUAGUCUGCAUGCCGCCGGGCGCCAUGCCUGCAGGUCGACUCUAGAAAACAUG
- binding signal (PUM1 PUF domain R8-VFK): 4.7 log2 enrichment (interaction score)

Sequence: GGCUAGAACUAGUGGAUCCCCCGGCGCCCGGCGGCUCGAGCCCGGGUAAGUGUAAGUAGUCUGCAUGCCGCCGGGCGCCAUGCCUGCAGGUCGACUCUAGAAAACAUG
- binding signal (PUM1 PUF domain R3-GND): 3.15 log2 enrichment (interaction score)
- binding signal (PUM1 PUF domain R3-VWG): 1.81 log2 enrichment (interaction score)

Sequence: GGCUAGAACUAGUGGAUCCCCCGGCGCCCGGCGGCUCGAGCCCGGGUAAGUGUAAAUGGUCUGCAUGCCGCCGGGCGCCAUGCCUGCAGGUCGACUCUAGAAAACAUG
- binding signal (PUM1 PUF domain R1-KVV): 1.3 log2 enrichment (interaction score)

Sequence: GGCUAGAACUAGUGGAUCCCCCGGCGCCCGGCGGCUCGAGCCCGGGUAAGUGUACAUAGUCUGCAUGCCGCCGGGCGCCAUGCCUGCAGGUCGACUCUAGAAAACAUG
- binding signal (PUM1 PUF domain R4-NYP): 2.11 log2 enrichment (interaction score)
- binding signal (PUM1 PUF domain R4-MPS): 2.38 log2 enrichment (interaction score)
- binding signal (PUM1 PUF domain R4-TPV): 2.89 log2 enrichment (interaction score)

Sequence: GGCUAGAACUAGUGGAUCCCCCGGCGCCCGGCGGCUCGAGCCCGGGUAAGUGUAUAUAGUCUGCAUGCCGCCGGGCGCCAUGCCUGCAGGUCGACUCUAGAAAACAUG
- binding signal (PUM1 PUF domain R4-NYP): 2.54 log2 enrichment (interaction score)
- binding signal (PUM1 PUF domain R4-TPV): 2.96 log2 enrichment (interaction score)

Sequence: GGCUAGAACUAGUGGAUCCCCCGGCGCCCGGCGGCUCGAGCCCGGGUAAGUGUUAAUAGUCUGCAUGCCGCCGGGCGCCAUGCCUGCAGGUCGACUCUAGAAAACAUG
- binding signal (PUM1 PUF domain R5-LLR): 2.92 log2 enrichment (interaction score)
- binding signal (PUM1 PUF domain R5-GRY): 3.13 log2 enrichment (interaction score)
- binding signal (PUM1 PUF domain R5-RYE): 4.59 log2 enrichment (interaction score)
- binding signal (PUM1 PUF domain R5-SKC): 3.5 log2 enrichment (interaction score)
- binding signal (PUM1 PUF domain R5-FRK): 3.62 log2 enrichment (interaction score)

Sequence: GGCUAGAACUAGUGGAUCCCCCGGCGCCCGGCGGCUCGAGCCCGGGUAAGUGUAAAUUGUCUGCAUGCCGCCGGGCGCCAUGCCUGCAGGUCGACUCUAGAAAACAUG
- binding signal (PUM1 PUF domain R1-KVV): 5.82 log2 enrichment (interaction score)

Sequence: GGCUAGAACUAGUGGAUCCCCCGGCGCCCGGCGGCUCGAGCCCGGGUAAGUGUAAAUCGUCUGCAUGCCGCCGGGCGCCAUGCCUGCAGGUCGACUCUAGAAAACAUG
- binding signal (PUM1 PUF domain R1-KVV): 5.35 log2 enrichment (interaction score)
